Laboratory results published in PubChem BioAssay AID463173 (ICCB-Longwood Screening Facility, Harvard Medical School, 2010).
The campaign covered roughly 52,000 compounds. About 4,300 (8.3%) were called active. No stated cut-off is given here; in the data, active means survival mostly below about 52% (no sharp cut-off); inactive means mostly above about 56%. The sample as a whole holds a higher share of actives than the screen did.

tested on: DeltatarO mutant; experiment: S. aureus survival, RN4220 and DeltatarO strains – OD600, teichoic acid synthesis inhibitors, primary screen (AID 463173); details: S. aureus RN4220 wild type/DeltatarO growth, OD600, 18 h, stronger effect = lower value, screened at 18.75 µg/mL (by protocol)

| SMILES | survival |
| --- | --- |
| COc1cccc(NC(=O)c2c(-c3ccc(C)cc3)nnc3ccccc23)c1 | 78% (inactive) |
| O=C(O)c1ccc(N=NSCCO)cc1 | 79% (inactive) |
| Cc1cccc(NC(=O)CCCCCn2c(=O)[nH]c3ccsc3c2=O)c1 | 33% (active) |
| Cc1ccc2c(c1)nnn2C1CCN(CC(=O)N(c2ccccc2)c2ccccc2)CC1 | 98% (inactive) |
| CCc1ccccc1NC(=O)c1cnn2c(C(F)(F)F)cc(-c3ccc(OC)c(OC)c3)nc12 | 46% (active) |
| Cc1nc2nc(NC(=O)C(C)C)[nH]n2c(=O)c1Cc1ccccc1 | 98% (inactive) |
| CCCNC(=O)c1cnc2c(-c3ccc(OCC)c(OCC)c3)c(C)nn2c1-c1ccccc1 | 92% (inactive) |
| O=C(O)c1cc(N2C(=O)C3CC=CCC3C2=O)ccc1NCc1cccnc1 (centres undefined) | 90% (inactive) |
| CCOc1cccc(C(=O)N(Cc2ccc(CC)cc2)C2CCS(=O)(=O)C2)c1 (centres undefined) | 149% (inactive) |
| Cc1ccc(NC(=O)CSc2nccn2Cc2ccco2)cc1Cl | 87% (inactive) |
| COC(=O)c1c(-c2ccc(Cl)cc2)noc1N1CCN(c2ccc(C(C)=O)cc2)CC1 | 81% (inactive) |
| CCCOc1cccc(NC(=O)c2c(-c3ccccc3Cl)noc2C)c1 | 37% (active) |
| Cc1ccc(-c2nc(S(=O)(=O)c3ccc(C)cc3)c(SCC(=O)c3ccccc3)o2)cc1 | 52% (inactive) |
| CCN(C(=O)CSc1nc2ccccc2nc1Cc1cccc(OC)c1)c1cccc(C)c1 | 0% (active) |
| Cc1cc(NC(=O)C2CCC(CNS(=O)(=O)c3ccc(Br)s3)CC2)ccc1Br (centres undefined) | 93% (inactive) |
| COCCn1ccc2c(OCC(=O)Nc3ccccc3F)cccc2c1=O | 25% (active) |
| CCCN(CCC)CCNC(=O)c1cc(-c2ccc(Br)s2)nc2ccccc12 | 68% (inactive) |
| Cc1cccc(N(CC(=O)NCCSCc2ccc(Cl)cc2)S(C)(=O)=O)c1C | 33% (active) |
| O=S(=O)(Nc1ccc(Br)cc1)c1ccc2nc(-c3ccccc3)[nH]c2c1 | -1% (active) |
| Cc1cccc(Oc2nc3c(c(=O)n(C)c(=O)n3C)n2C)c1 | 123% (inactive) |
| CCCCSc1nc(-c2ccc(OC)cc2)ccc1C#N | 52% (inactive) |
| CCOc1ccc(CNC(=O)CCCn2c(=O)c3cccn3c3ccccc32)cc1 | 55% (inactive) |
| CCOCCCNC(=O)c1ccc(-n2c(-c3ccccc3)cc3c2CCCC3)cc1 | 69% (inactive) |

| SMILES | survival |
| --- | --- |
| CCc1ccc(C2=C(C)C(N3CCC(C(=O)NCc4ccccc4)CC3)=NS2(=O)=O)cc1 | 89% (inactive) |
| CC(NC(=O)Nc1cc(Cl)ccc1Cl)c1c(-n2cccc2)sc2c1CCCC2 (centres undefined) | 72% (inactive) |
| Cc1ccc(Cl)cc1NC(=O)CC1Sc2ccccc2NC1=O (centres undefined) | 93% (inactive) |
| Cc1ccc(-n2ncc3c(=O)n(Cc4cccc(C(F)(F)F)c4)cnc32)cc1C | 93% (inactive) |
| CC(C)CCOc1ccc(C2N=C(N)Nc3nc4ccccc4n32)cc1 (centres undefined) | -3% (active) |
| O=C(CSc1nc(-c2ccccc2)nc2c1CCCC2)c1ccc(F)cc1 | 83% (inactive) |
| Cc1onc(-c2c(F)cccc2Cl)c1C(=O)Nc1ccc(OC(C)C)cc1 | 62% (inactive) |
| O=C(COc1ccc(Cl)cc1)Nc1ccc(O)c(-c2nc3ccccc3s2)c1 | 94% (inactive) |
| COc1ccc(S(=O)(=O)CCc2nc3ccccc3n2CC(=O)O)cc1 | 113% (inactive) |
| Cc1cc(NC(=O)c2ccc3c(c2)N(Cc2cccc(Cl)c2)C(=O)c2ccccc2S3(=O)=O)ccc1Br | 90% (inactive) |
| CCCCc1nn2c(=O)cc(COC(=O)c3ccccc3NC(=O)c3ccccc3OC)nc2s1 | 84% (inactive) |
| Cc1ccc2cccc(NC(=O)COc3ccccc3Cl)c2n1 | 179% (inactive) |
| Cc1ccc(CNc2ccc(-c3nc(-c4ccco4)no3)cc2[N+](=O)[O-])cc1 | 53% (inactive) |
| COc1ccc(CNC(=O)C2CCN(S(=O)(=O)c3ccc4nc5c(c(C(=O)O)c4c3)CCCC5)CC2)cc1 | 99% (inactive) |
| CCOC(=O)c1cc2c(=O)n3ccccc3nc2n(C)c1=NC(=O)c1c(-c2ccccc2Cl)noc1C | 141% (inactive) |
| CCOC(=O)Cn1c(=O)n(CC2CCCO2)c2nc(-c3cccc(C)c3)nc(C(N)=O)c21 (centres undefined) | 79% (inactive) |
| CCC(C(=O)Nc1cc(F)ccc1F)n1nc(C)c2c(C)n(-c3ccc(C)cc3)nc2c1=O (centres undefined) | 87% (inactive) |
| Cc1cc(OCC(=O)Nc2cc(-c3nc4ccccc4[nH]3)ccc2C)ccc1Cl | 96% (inactive) |
| COc1ccc(CNc2nc(-c3ccccc3)nn2C(=O)c2ccccc2OC)cc1 | 102% (inactive) |
| CCOc1ccc(-c2cc(NC(=O)c3ccc(C)cc3)c(C(=O)OC)s2)cc1 | 70% (inactive) |
| COc1cc(OC)c(C2C=C(c3ccc(C)cc3)Nc3c(C(=O)Nc4ccccc4)cnn32)cc1OC (centres undefined) | 48% (inactive) |
| COc1ccccc1N1CCN(c2cc(C)nc3nc(-c4ccc(C)cc4)nn23)CC1 | 40% (active) |
| COc1ccc(CCN2C(=O)N(c3ccc(F)cc3)C(=O)C2CC(=O)Nc2ccc(F)c(F)c2)cc1 (centres undefined) | 61% (inactive) |

| SMILES | survival |
| --- | --- |
| COc1ccc(/C=C/C(=O)Nc2ccc(C)cc2)cc1 | 77% (inactive) |
| CCOc1ccc(NC(=O)CSc2cn(CC(=O)N3CCCCCC3)c3ccccc23)cc1 | 95% (inactive) |
| CCn1c(CN2CCC(C)CC2)nc2cc(NC(=O)COc3ccc([N+](=O)[O-])cc3)ccc21 | 82% (inactive) |
| CCC(C)NC(=O)c1c(-c2ccccc2)c(-c2ccccc2)nn(C)c1=O (centres undefined) | 50% (inactive) |
| Cc1ccc(CN(Cc2ccco2)C(=O)COc2cccc(C)c2C)o1 | 66% (inactive) |
| Cc1ccc(C(=O)N(Cc2ccco2)Cc2sccc2C)cc1 | 44% (inactive) |
| Cc1ccc(Sc2c(C)nn(-c3ccccc3)c2OC(=O)C(C)(C)C)cc1 | -10% (active) |
| Cc1ccc(C(C(=O)NC2CCCCC2)N(C(=O)C2COc3ccccc3O2)c2ccc3c(c2)OCO3)o1 (centres undefined) | 77% (inactive) |
| COc1ccc(NC(=O)c2c(NCc3ccc(OC)c(OC)c3OC)sc3c2CCC3)c(OC)c1 | 83% (inactive) |
| Cc1cccc(-n2ncc(C(=O)N3CCN(C(=O)c4ccco4)CC3)c2C2CCN(C(=O)OC(C)(C)C)CC2)c1 | 62% (inactive) |
| CC1=C(c2ccc(C)cc2)S(=O)(=O)NC1=NCc1cccc(F)c1 | 92% (inactive) |
| Cc1ccc(OCc2ccc(-c3nc(C#N)c(NCc4cccnc4)o3)o2)cc1 | 51% (inactive) |
| Cc1cccc(OCC(=O)Nc2ccc(-c3nc4ccccc4o3)cc2)c1C | 52% (active) |
| O=C(CSCc1cc(=O)c2cc(F)ccc2[nH]1)Nc1ccccc1Cl | 94% (inactive) |
| CCOC(=O)c1ccc(NC(=O)c2c(NCc3sccc3C)sc3c2CCCCC3)cc1 | 78% (inactive) |
| O=C(CN1C(=O)CCc2cc(S(=O)(=O)N3CCCCC3)ccc21)NCc1ccc(Cl)cc1 | 78% (inactive) |
| COc1ccc(NC(=O)c2cc3cc(C)ccc3[nH]2)cc1 | 100% (inactive) |
| O=C(Nc1ccc(C(F)(F)F)cc1)N1CCC(N2CCCCC2)CC1 | 108% (inactive) |
| COc1cc(-c2nc3n(n2)C(c2ccc(F)cc2)C(C(N)=O)=C(C)N3)cc(OC)c1OC (centres undefined) | 91% (inactive) |
| CCCCn1c(-c2ccc(S(=O)(=O)N3CCOCC3)cc2)csc1=Nc1ccccc1 | 48% (active) |
| Cc1ccc(NC(=O)Cc2ccc(-n3c(C)nc4cccnc43)cc2)c(Cl)c1 | 107% (inactive) |
| CNc1ccc(-c2nc(-c3ccccn3)no2)cc1[N+](=O)[O-] | 52% (inactive) |
| CCOc1ccc(-n2c(C)nc3c(cnn3-c3ccc(C)cc3)c2=O)cc1 | 76% (inactive) |

| SMILES | survival |
| --- | --- |
| CCCCN(Cc1ccccc1)C(=O)c1oc(=O)c2ccccc2c1-c1ccc(C)cc1 | 8% (active) |
| O=C1Nc2ccccc2N(O)N1c1ccccc1Cl | 90% (inactive) |
| O=C(O)c1ccc(NC(=O)c2cc3ccccc3o2)cc1 | 59% (inactive) |
| CCOc1cccc(C2c3[nH]c4ccccc4c3CCN2C(=O)CCC2CCCC2)c1 (centres undefined) | 78% (inactive) |
| CCOc1ccc(CCNC(=O)CCc2c(C)nc3cc(-c4ccccc4OC)nn3c2C)cc1 | 50% (active) |
| Cc1ccc(NC(=O)CSc2nc3ccccc3nc2N2CCOCC2)cc1 | 54% (inactive) |
| CCN(CC)C(=O)c1sc2c(c1C)c(=O)n(CCc1ccccc1)c(=O)n2Cc1ccc(F)cc1Cl | 89% (inactive) |
| Cc1ccccc1-c1noc(-c2ccc(NC3CCCC3)c([N+](=O)[O-])c2)n1 | 66% (inactive) |
| Cc1ccc(Cl)cc1N1CCN(C(=O)C2CCN(S(=O)(=O)c3c(C)noc3/C=C/c3ccccc3F)CC2)CC1 | 72% (inactive) |
| COc1ccc(NC(=O)CS(=O)CC(=O)NC2CCCc3ccccc32)cc1 (centres undefined) | 60% (inactive) |
| COc1ccc(C(=O)NC(c2ccccc2Cl)c2cc(Cl)c3cccnc3c2O)cc1 (centres undefined) | 92% (inactive) |
| CCOc1ccccc1NC(=O)Cn1nnc2sc(-c3ccccc3)cc2c1=O | 39% (active) |
| Oc1c(C(c2ccccc2)N2CCN(Cc3ccccc3)CC2)sc2nc(-c3ccco3)nn12 (centres undefined) | 37% (active) |
| COc1ccccc1C(=O)Nc1nnc(S(=O)(=O)N2CCN(c3ccc(F)cc3)CC2)s1 | 50% (inactive) |
| CCC1CCCCN1C(=O)CSc1nc(-c2ccc(OC)c(OC)c2)cc(C(F)(F)F)n1 (centres undefined) | -3% (active) |
| CCc1ccc(OCC(=O)Nc2cc(-c3nc4cc(C)ccc4o3)ccc2C)cc1 | 65% (inactive) |
| Cc1sc(-n2c(C)cc(/C=C(\C#N)C(=O)NCc3ccco3)c2C)c(C#N)c1C | 84% (inactive) |
| CCCN(C(=O)COc1cc(=O)n(CC)c2ccccc12)c1ccc(C(C)C)cc1 | -22% (active) |
| Cc1ccccc1-c1nc(CS(=O)(=O)CC(=O)N2CCN(c3ccccc3)CC2)c(C)o1 | 65% (inactive) |
| CCN(c1ccccc1C)S(=O)(=O)c1nnc(NC(=O)c2ccco2)s1 | 41% (active) |
